Among the data in PubChem BioAssay are z-score and composite z-score values, retold here.

Active and inactive are the calls of the source. Unless noted, how the calls were made is not given here.

Test [1] can be described thus: resazurin metabolic signal in HepG2 cells – cell-based, resazurin fluorescence, 24 h, PK04 Diversity Set, profiling panel (AID 1172). Further: test concentration not given here. The following applies: HepG2 viability, higher = more signal. On the technique in general: Alamar Blue is a resazurin reagent that responds to reducing activity.
Test [2] can be described thus: budding yeast growth changes without added modifier – OD600, strain BY4716, 24 h, basal condition, primary screen (AID 1173). The following applies: S. cerevisiae BY4716 growth, OD600, 24 h; higher = more signal, called active from +8 up or from −8 down.
The nature of test [3]: viability profiling in MM1S myeloma cells – cell-based, resazurin fluorescence, basal, 24 h, PK04 Diversity Set, profiling panel (AID 1174).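 Further: MM1S multiple myeloma cell line; test concentration not given here.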 The following applies: higher = more signal, called active from +8 up or from −8 down.
For test [4], the target named is Dihydroorotate dehydrogenase (quinone), mitochondrial (Plasmodium falciparum (isolate 3D7)) (UniProt Q08210). Nature of the test: inhibition of P. falciparum DHODH – biochemical, C-terminal His tag, absorbance 600 nm, primary screen (AID 1175).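 Further: recombinant parasite enzyme with a five histidine tag at its C terminus; test concentration not given here.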 The following applies: PfDHODH enzyme, DCIP absorbance 600 nm; higher = more signal, called active from +8 up or from −8 down.
Dihydroorotate dehydrogenase (quinone), mitochondrial (Plasmodium falciparum (isolate 3D7)), sequence (Q08210 whole entry, looked up): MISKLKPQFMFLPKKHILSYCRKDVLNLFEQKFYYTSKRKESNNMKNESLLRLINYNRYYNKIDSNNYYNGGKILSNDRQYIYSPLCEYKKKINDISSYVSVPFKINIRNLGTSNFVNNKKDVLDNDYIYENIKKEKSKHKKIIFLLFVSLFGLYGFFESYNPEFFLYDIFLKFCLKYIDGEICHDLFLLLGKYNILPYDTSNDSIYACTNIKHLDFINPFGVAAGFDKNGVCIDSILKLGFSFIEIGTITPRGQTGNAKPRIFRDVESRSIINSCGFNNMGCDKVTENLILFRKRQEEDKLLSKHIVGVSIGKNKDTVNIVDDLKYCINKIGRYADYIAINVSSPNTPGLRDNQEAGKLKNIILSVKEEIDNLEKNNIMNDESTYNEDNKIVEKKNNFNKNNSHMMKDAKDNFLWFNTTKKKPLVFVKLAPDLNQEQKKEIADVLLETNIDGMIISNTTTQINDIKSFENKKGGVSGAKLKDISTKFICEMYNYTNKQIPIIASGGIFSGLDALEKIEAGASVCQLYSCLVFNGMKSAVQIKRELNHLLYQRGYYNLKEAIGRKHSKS

The nature of test [5]: inhibition of PAO1 biofilm formation – strain PAO1, LB-PBS medium, absorbance 600 nm, primary screen (AID 1176). Further: test concentration not given here. The following applies: P. aeruginosa PAO1 growth/biofilm, A600, 12 h; higher = more signal.
The nature of test [6]: growth modulation of vineyard yeast isolate – strain RM11-1a, OD600, basal, 24 h, primary screen (AID 1177).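 Further: cultures grown under basal conditions with no added stressor; test concentration not given here.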 The following applies: S. cerevisiae RM11-1a growth, OD600, 24 h; higher = more signal, called active from +8 up or from −8 down.
A short description of test [7]: growth of efflux-deficient E. coli DRC39 – strain DRC39, OD650, 24 h, E. coli filamentation inducers, primary screen (AID 1178).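 Further: growth measured as culture turbidity by optical density at 650 nm; test concentration not given here.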 The following applies: E. coli DRC39 acrAB, higher = more signal, called active from +8 up or from −8 down.
Test [8] is described as follows: growth of efflux-deficient E. coli DRC39 – strain DRC39, OD650, 48 h, E. coli filamentation inducers, primary screen (AID 1179).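 Further: screen aims at cell division blockers that make cells filament.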 The following applies: E. coli DRC39 delta-acrAB growth, higher = more signal, called active from +8 up or from −8 down.
Test [9] in a line: viability profiling in RPMI8226 myeloma cells – cell-based, resazurin fluorescence, basal, 24 h, PK04 Diversity Set, profiling panel (AID 1180).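 Further: RPMI8826 multiple myeloma cell line at 5000 cells per well; test concentration not given here.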 The following applies: higher = more signal.
The target in test [10] is E3 ubiquitin-protein ligase XIAP (Homo sapiens) (UniProt P98170). Nature of the test: small molecules binding XIAP protein – biophysical, small-molecule microarray, fluorescence 635 nm, primary screen (AID 1181).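 Further: score merges 667 nm emission and signal to noise over triplicate slides.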 The following applies: higher = more signal.
E3 ubiquitin-protein ligase XIAP (Homo sapiens), sequence (P98170 whole entry, looked up): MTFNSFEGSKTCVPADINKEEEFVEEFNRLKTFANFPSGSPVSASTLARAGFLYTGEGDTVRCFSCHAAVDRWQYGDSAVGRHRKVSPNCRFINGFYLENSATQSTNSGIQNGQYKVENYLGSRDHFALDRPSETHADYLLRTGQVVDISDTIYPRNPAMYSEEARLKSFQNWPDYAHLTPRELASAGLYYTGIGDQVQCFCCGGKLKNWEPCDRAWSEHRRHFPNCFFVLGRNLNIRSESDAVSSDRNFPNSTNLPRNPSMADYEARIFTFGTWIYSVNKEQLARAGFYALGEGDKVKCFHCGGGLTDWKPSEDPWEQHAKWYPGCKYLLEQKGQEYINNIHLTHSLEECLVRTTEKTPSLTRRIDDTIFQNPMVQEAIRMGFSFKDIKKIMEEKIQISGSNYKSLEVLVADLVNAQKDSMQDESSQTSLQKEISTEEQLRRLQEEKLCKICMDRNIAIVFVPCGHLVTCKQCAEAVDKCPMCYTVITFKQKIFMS

Turning to `CC(C)CCC[C@@H](C)[C@H]1CC[C@@]2(C)C3=C(CC[C@]12C)[C@@]1(C)CC[C@H](OC(=O)C(C)(C)C)C(C)(C)C1CC3` (stereo not given in full), the z-score in test [1] was 0.411; in [2], -0.743 (inactive); in [3], 0.0609 (inactive); in [5] it was 1.65 (inactive); in test [6], -4.69 (inactive); in [7], 1.41 (inactive). The z-score in [8] is -0.805 (inactive); in test [9], 0.662. Besides, the composite z-score in [4] was -2.48 (inactive); in test [10] it was 0.0356.

Regarding `CC(C)c1ccc(NN2C(C(O)c3cccs3)C=CC3C(=O)N(c4ccccc4)C(=O)C32)cc1` (stereo not given), the z-score was -1.75 in test [1]; -2.27 (inactive) in test [2]; -1.73 (inactive) in test [3]; 0.835 (inactive) in [5]; 0.883 (inactive) in [6]; -0.649 (inactive) in test [7]. The results for the z-score in test [8] and in test [9] were -0.73 (inactive) and -1.14, respectively. Moreover, the values for the composite z-score in test [4] and in test [10] were 0.355 (inactive) and 0.44, respectively.

Consider `[N-]=[N+]=NCc1ccccc1C[C@]1(C(=O)NCCN2CCOCC2)COC(c2ccc(OCCCO)cc2)=N1`, for which the z-score was -0.801 in test [1]; -1.36 (inactive) in test [2]; -1.28 (inactive) in test [3]; 0.535 (inactive) in test [5]; -0.383 (inactive) in test [6]; 0.786 (inactive) in [7]. Also, the z-score is 0.0653 (inactive) in test [8] and 0.106 in [9]. The composite z-score is 0.456 (inactive) in test [4] and -0.0125 in test [10].

Regarding `C=CCNC(=O)[C@H]1[C@@H]2C(=O)O[C@@H](c3ccccc3)[C@@H](c3ccccc3)N2[C@@H](c2ccc(OCCO)cc2)[C@]12C(=O)N(C(=O)OCCOC)c1ccc(C#CC3=CCCCC3)cc12`, the z-score is 0.293 in test [1]; 0.567 (inactive) in test [2]; -0.344 (inactive) in test [3]; 2.06 (inactive) in test [5]; 1.45 (inactive) in test [6]; -0.178 (inactive) in test [7]. Further, the z-score is 0.215 (inactive) in test [8] and 0.136 in test [9]. The composite z-score was -0.91 (inactive) in [4] and -0.0727 in test [10].

For `C=CCOC(=O)[C@@H]1[C@H]2C(=O)O[C@H](c3ccccc3)[C@H](c3ccccc3)N2[C@H](c2ccc(OCCOC(=O)[C@@H]3C[C@@H]4C(=O)N5CCC[C@H]5C(=O)N4[C@@H]3c3cccc(OCCO)c3)cc2)[C@@]12C(=O)Nc1ccc(I)cc12`, the z-score is 0.586 in [1]; 1.53 (inactive) in [2]; 0.356 (inactive) in test [3]; 1.69 (inactive) in [5]; 2.07 (inactive) in test [6]; 0.132 (inactive) in test [7]. For the same molecule, the values for the z-score in test [8] and in test [9] were -0.63 (inactive) and 0.281, respectively. The results for the composite z-score in test [4] and in [10] were -0.652 (inactive) and -0.224, respectively.

On to `COC(=O)[C@@]1(Cc2ccc(OC)cc2)[C@H]2c3cc(C(=O)N(C)C)n(Cc4cc(C)n(C)n4)c3C[C@H]2CN1C(=O)c1ccccc1`, for which the z-score in test [1] is -1.04; in test [2], 0.932 (inactive); in test [3], -1.82 (inactive); in test [5] it was 0.992 (inactive); in test [6], 0.949 (inactive); in test [7], -1.2 (inactive). Moreover, the z-score was -1.29 (inactive) in test [8] and -0.936 in test [9]. Moreover, the results for the composite z-score in test [4] and in test [10] were -0.546 (inactive) and 0.0018, respectively.

For the molecule `CN(C)C(=O)[C@@]1(Cc2ccccc2N=[N+]=[N-])N=C(c2ccc(OCCCO)cc2)O[C@H]1c1ccccc1N=[N+]=[N-]`, the z-score in test [1] was -0.663; in test [2] it was 0.582 (inactive); in test [3], -1.8 (inactive); in test [5], -0.73 (inactive); in [6] it was 2.9 (inactive); in [7], 0.732 (inactive). Further, the z-score in test [8] is -0.421 (inactive); in test [9] it was -2.2. For the same molecule, the results for the composite z-score in test [4] and in test [10] were 1.32 (inactive) and 1.98, respectively.

`NC(=O)NCC#Cc1ccc2c(c1)[C@]1(C(=O)N2)[C@H](c2ccc(O)cc2)N2[C@H](c3ccccc3)[C@H](c3ccccc3)OC(=O)[C@H]2[C@@H]1C(=O)NC[C@H](O)c1ccccc1`: the z-score in [1] is 0.22; in test [2], -0.683 (inactive); in test [3], 0.953 (inactive); in test [5], -0.136 (inactive); in test [6], -0.0444 (inactive); in test [7], 0.203 (inactive). Further, the z-score in test [8] is 0.841 (inactive); in [9], 0.82. Besides, the composite z-score in test [4] is -0.494 (inactive); in test [10], 0.045.

With `C[N+](C)(C)CCCCCCNC(=O)[C@@H]1C[C@@H]2C(=O)NCC(=O)N2[C@@H]1c1ccc(O)cc1`, the z-score is 0.811 in test [1]; 0.0566 (inactive) in [2]; 0.562 (inactive) in [3]; -0.447 (inactive) in [5]; 0.311 (inactive) in [6]; 0.182 (inactive) in test [7]. Also, the z-score was 0.128 (inactive) in [8] and 0.203 in [9]. Also, the results for the composite z-score in test [4] and in [10] were -1.45 (inactive) and -0.128, respectively.

As for `O=C1O[C@H](c2ccccc2)[C@H](c2ccccc2)N2[C@H]1[C@@H](C(=O)NC[C@H](O)c1ccccc1)[C@]1(C(=O)Nc3ccccc31)[C@H]2c1ccccc1OCCO`, the z-score is -2.69 in test [1]; -0.251 (inactive) in test [2]; -9.21 (active) in test [3]; 3.02 (inactive) in test [5]; 1.75 (inactive) in [6]; 0.346 (inactive) in test [7]. The z-score is 0.784 (inactive) in [8] and -7.33 in [9]. In addition, the composite z-score in [4] is -0.719 (inactive); in test [10] it was 0.189.

Consider `CCCNC(=O)[C@@H]1c2ccccc2C(=O)N(CC23CC4CC(CC(C4)C2)C3)[C@H]1c1ccc(CO)cc1`, for which the z-score in test [1] was -0.411; in test [2], -0.774 (inactive); in [3] it was 0.411 (inactive); in [5], 0.718 (inactive); in [6], 0.987 (inactive); in [7], -0.0494 (inactive). The figures for the z-score in test [8] and in test [9] were -0.501 (inactive) and 0.748, respectively. In addition, the composite z-score in [4] is 0.627 (inactive); in [10], 1.94.

`C=C(COC)C(=O)CC[C@H](OC(=O)c1ccccc1-c1ccccc1C(=O)O)c1ccc(OCCO)cc1`: the z-score in test [1] was -0.381; in test [2], 0.142 (inactive); in [3], -0.288 (inactive); in test [5], 1.3 (inactive); in test [6], -0.386 (inactive); in test [7] it was -0.752 (inactive). Further, the z-score in [8] is -0.561 (inactive); in test [9] it was -0.7. In addition, the figures for the composite z-score in [4] and in [10] were -0.575 (inactive) and 0.0223, respectively.
